Screening results: PubChem BioAssay, National Center for Advancing Translational Sciences (NCATS)
p53 reactivation = restores transcriptional activity of mutant p53 | Potency, µM (titrated, usually from 92.2 µM), without a hit: at the highest dose activity change, positive = activation, most hits filed as activators | 320,000 tested, 0.063% active | H1299 p53-A138V BP100-luciferase reporter, luminescence, 24 h; also: % of control where 0% means no effect; nearly all actives have a fitted effect of over 45% in size
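p53-null H1299 cells stably carrying temperature-sensitive p53-A138V and a BP100-luciferase reporter were pinned with compounds (4-point, 1:5 series) and held 24 hrs at 37 deg C. Luminescence was read 10 min after detection reagent.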
SMN2 splice enh = increases expression of the SMN2 splice variant. HEK293 SMN2-luciferase splicing reporter, luminescence, 30-36 h. Potency, µM (highest dose often 46.1 µM), inactives show top-dose activity change, positive = activation, most hits filed as activators. 210,000 tested, 2.8% active; also: % of control where 0% means no effect; nearly all actives have a fitted effect of over 55% in size
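HEK293 cells carry an SMN2 minigene-luciferase reporter in which exon 7 inclusion puts luciferase in frame. Cells were seeded at 2000 cells/well, attached for 10-12 hours, then exposed to compounds for 30-36 hours at 37C before ONE-Glo luminescence.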
ELG1 genotox = inducers of genotoxicity in HEK293T ELG1-luciferase cells; HEK293T ELG1-luciferase reporter, luminescence, 16 h; Potency, µM (titrated, usually from 46 µM), for inactives: top-dose activity change, positive = activation, usual class: activators; 330,000 tested, 1.3% active; also: % of control where 0% means no effect; nearly all actives have a fitted effect of over 60% in size
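Step 1: seed 2,000 HEK293T ELG1-luciferase cells per well. Step 2: add compound or DMSO, incubate 16 hr at 37 °C. Step 3: ONE-Glo, 30 min at room temperature, read luminescence.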
NPC1 prom act = activates the NPC1 promoter. Huh7 NPC1 promoter luciferase reporter, 24 h. Potency, µM (top dose mostly 9.22 µM), for inactives: at the top dose activation, usual class: activators. 320,000 tested, 2.4% active; also: % of control where 0% means no effect; nearly all actives have a fitted effect of over 60% in size
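Readout is luciferase luminescence, reflecting NPC1 promoter activation in stably transfected Huh7 cells after 24 h compound exposure at 37 °C in reduced-serum medium with 10% FBS.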
Rab9 prom act = activators of Rab9 promoter; 320,000 tested, 2.8% active; Huh7 Rab9 promoter-luciferase reporter, luminescence, 24 h; AID 485297; Potency, µM (highest dose often 9.22 µM), for inactives: at the top dose activation, negative = inhibition, most hits filed as activators; also: % of control where 0% means no effect; nearly all actives have a fitted effect of over 60% in size
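Using Huh7 cells stably transfected with Rab9 promoter–luciferase, compounds were incubated 24 h at 37 °C, 5% CO2; luciferase luminescence was read 10 min after reagent addition.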
FLuc counter = inhibits or activates purified firefly luciferase, miR-21 counter-screen; 360,000 tested, 6.9% active; Potency, µM (titrated, usually from 57.5 µM), without a hit: at the top dose activity change, negative = inhibition, usual class: inhibitors; AID 588342; purified FLuc, Km substrates, luminescence inhibition;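 also: plate controls were vehicle for no effect and reference inhibitor for full effect; nearly all actives have a fitted effect of over 55% in size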
Target sequence (P08659 whole entry, looked up): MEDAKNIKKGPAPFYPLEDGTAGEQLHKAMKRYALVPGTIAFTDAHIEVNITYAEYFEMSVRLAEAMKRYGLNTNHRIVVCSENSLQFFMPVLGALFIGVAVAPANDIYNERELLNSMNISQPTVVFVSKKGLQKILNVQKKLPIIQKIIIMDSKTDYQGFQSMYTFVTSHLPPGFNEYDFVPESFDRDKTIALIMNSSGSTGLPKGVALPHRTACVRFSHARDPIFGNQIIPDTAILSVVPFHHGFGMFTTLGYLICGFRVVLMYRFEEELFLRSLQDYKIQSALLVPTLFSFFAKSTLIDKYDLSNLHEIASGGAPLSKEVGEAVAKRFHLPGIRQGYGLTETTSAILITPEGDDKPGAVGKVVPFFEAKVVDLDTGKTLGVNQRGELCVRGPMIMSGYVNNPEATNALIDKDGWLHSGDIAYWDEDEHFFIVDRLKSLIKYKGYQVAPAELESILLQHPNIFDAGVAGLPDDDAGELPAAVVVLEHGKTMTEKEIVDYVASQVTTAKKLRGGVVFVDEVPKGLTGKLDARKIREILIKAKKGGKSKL
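Purified P. pyralis luciferase, 10 nM final, with Km-level 10 uM D-luciferin and 10 uM ATP in 50 mM Tris acetate pH 7.5, 10 mM Mg acetate, 0.01% Tween-20, 0.05% BSA; 6-point qHTS titration about 60 µM downward; luminescence read.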
The depositor's hits bear a star; ? = inconclusive; . = no result given; [ ] = remark or other dose. The list is not random: actives were taken first. Their share in the collection is about 7.3%. Calls follow the shape of the dose curve; as a rule, active = well fitted curve in the direction sought with a large enough effect; inconclusive = small, poorly fitted or top-dose-only effect, or another doubt; inactive = no such curve, though single readings can be large; an effect the other way counts as inactive or inconclusive. Potency is read from the fitted curve at half-maximal effect.

SMILES	p53 reactivation	SMN2 splice enh	ELG1 genotox	NPC1 prom act	Rab9 prom act	FLuc counter
Cc1cc(NC(=O)/C=C/c2ccccc2)no1	?	?	?	?	2.8µM*	12µM*
COc1ccc(-c2cc(C(=O)OCC(=O)Nc3ccc4c(c3)OCO4)c3ccccc3n2)cc1	-9%	13µM*	0%	22%	21%	?
O=C1c2ccccc2C(=O)N1CCOc1ccccc1Br	?	.	?	28%	?	24µM*
COc1ccc(C(=O)Nn2c(SCC(=O)NCC3CCCO3)nc3ccccc3c2=O)cc1 (stereo not drawn)	-10%	-90%	?	0.5µM*	0.4µM*	0.76µM*
CC(=O)c1ccc(-c2nnc(CCC(=O)N3CCCC(C(=O)CC(C)C)C3)o2)s1 (stereo not drawn)	?	.	?	4.5µM*	3.5µM*	19µM*
CC(C)Cn1c(-c2cccs2)nc2ccccc21	-3%	5%	-11%	-2%	-2%	-9%
O=[N+]([O-])c1cccc(-c2cn3ccccc3n2)c1	0%	.	1%	-4%	-3%	-1%
Cc1[nH]n(-c2ccccc2)c(=O)c1-c1ccc(Cl)cc1	4%	-15%	-2%	7%	2%	?
Cn1c(SCn2nnc3ccccc3c2=O)nc2ccccc2c1=O	2%	-24%	2%	-6%	-14%	-8%
CCOc1cc(/C=N/NC(=O)c2ccc(NC(=O)C3CC3)cc2)ccc1O	7%	.	-5%	0%	18%	?
Cc1ccc(NC(=O)c2c(C)oc3ncn(CC(C)C)c(=O)c23)nc1	.	.	.	.	.	-8%
CCOC(=O)CCc1c(C)c2ccc(OCC(=O)N3CCOCC3)c(C)c2oc1=O	-15%	.	-4%	6%	5%	-2%
CCCCS(=O)(=O)N1CCc2nc(-c3ccccc3)c3c(c2C1)CO[C@@H](C)C3	.	-3%[9.22 µM]	.	.	.	.
COC(=O)Nc1nnc(-c2ccccc2Cl)s1	?	?	23µM*	?	30%	11µM*
CC(=O)Nc1ccccc1C(=O)C(=O)Nc1cccc(C(=O)NC2CC2)c1	?	0%[1.84 µM]	13%	?	2.8µM*	-11%
COc1ccc(-n2cc(CNCCc3cnc[nH]3)c(-c3cccc(F)c3)n2)cc1	6%	-84%	2%	-5%	-21%	19µM*
O=C(Cn1cnc2ccccc2c1=O)c1ccc2c(c1)OCCO2	?	11µM*	?	2µM*	1.3µM*	6µM*
COc1ccc(CCNC(=O)CN(c2ccc(C)cc2)S(=O)(=O)c2ccc(OC)cc2)cc1	.	-6%	.	.	.	-9%
OC(COc1ccc(OCc2ccccc2)cc1)CN1CCCCC1 (stereo not drawn)	?	28%	16µM*	30%	?	?
COc1ccc(C2C(C(N)=O)=C(C)Nc3nc(-c4cccc(Cl)c4)nn32)cc1OC (stereo not drawn)	-1%	18µM*	?	7%	0%	-1%
COc1ccc(-c2nc(SCC(=O)NC3CCCC3)c(-c3ccc(F)cc3)[nH]2)cc1OC	.	3%	.	.	.	?
COc1ccc(O)c(-c2cc(-c3cccc(Br)c3)n[nH]2)c1	?	28%	21µM*	?	?	19µM*
CC(C)OCCCn1c(=O)c2ccccc2n2c(-c3cc(Cl)ccc3O)nnc12	.	.	.	.	.	5%
O=C(N/N=C/c1cn(-c2cccs2)nc1-c1ccccc1)c1ccccc1Br	?	?	3%	7%	8%	6.7µM*
O=C(c1cc(COc2ccc(F)cc2Cl)on1)N1CCCCCC1	15%	.	?	1.8µM*	2µM*	6.7µM*
CCC(=O)Nc1ccc(-c2nnc(-c3ccccc3)o2)cc1	?	.	?	0.32µM*	0.32µM*	0.95µM*
Cc1ccc(NC(=O)CCC(=O)c2cccs2)cc1	7%	-24%	9%	0%	-3%	11µM*
CC1CCN(C(=O)COC(=O)c2cccc(NS(=O)(=O)c3ccccc3)c2)CC1	7%	.	1%	1%	-4%	17µM*
COc1cccc(OC)c1C(=O)Nc1nc2ccc(S(C)(=O)=O)cc2s1	-4%	-1%	3%	-4%	3%	1%
